Assay outcomes deposited in PubChem by National Center for Advancing Translational Sciences (NCATS).
An excerpt weighted towards active compounds, which were near 4.7% of everything screened.
D3 antag: qHTS of D3 Dopamine Receptor Antagonist: qHTS. D(3) dopamine receptor (Homo sapiens), P35462. D3R cells, DiscoveRx beta-arrestin luminescence, antagonist mode; stronger effect = lower value. max response, negative = inhibition, %. 2.5% of 360,000 active. AID 652054, 2013; in the data active = max response below about -50%; inconclusive = no clear call, values can overlap the other calls
Target sequence (P35462 whole entry, looked up): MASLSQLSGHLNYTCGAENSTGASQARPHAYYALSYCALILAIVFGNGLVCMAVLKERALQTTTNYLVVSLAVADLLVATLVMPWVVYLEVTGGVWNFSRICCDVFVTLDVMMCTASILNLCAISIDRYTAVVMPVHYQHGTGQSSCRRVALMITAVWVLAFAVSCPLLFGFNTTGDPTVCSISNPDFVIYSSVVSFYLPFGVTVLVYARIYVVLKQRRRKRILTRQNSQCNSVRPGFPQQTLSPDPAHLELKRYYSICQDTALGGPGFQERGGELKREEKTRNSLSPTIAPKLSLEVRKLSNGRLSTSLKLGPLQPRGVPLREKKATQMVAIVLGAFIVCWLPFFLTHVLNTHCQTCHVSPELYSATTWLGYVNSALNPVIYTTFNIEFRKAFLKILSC
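Cells expressing the human receptor were seeded at 1500 cells/well, incubated overnight at 37 degrees C in 5% CO2, then exposed to library compounds with dopamine controls for 90 minutes at 37 degrees C before luminescent detection.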
D3 ag: qHTS of D3 Dopamine Receptor Agonist: qHTS; D(3) dopamine receptor (Homo sapiens), P35462; D3R DiscoveRx beta-arrestin cells, luminescence, 90 min; max activation, %; 0.58% of 410,000 active; in the data active = max activation above about 30%
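Agonist-mode cell screen: cells plated at 1500/well and incubated overnight at 37 °C, then exposed to library compounds for 90 min at 37 °C. Detection reagent was added for 30–60 min at room temperature, and luminescence was read.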
HepG2 viability: qHTS for Inhibitors of TGF-b: Cytotox Counterscreen | Potency, µM (series often up to 46.1 µM), hits mostly cytotoxic | 0.76% of 410,000 active | HepG2 CAGA-GFP viability, ATP luminescence, 18 h | AID 588856, 2011
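CellTiter-Glo luminescence gave cytotoxicity after 18 hours at 37 degrees C. The cells were HepG2 CAGA-GFP in 1% FBS DMEM, stimulated with 500 pg/mL TGF-beta after compound addition. %Activity was normalised to no-cell wells (complete cell-killing) and DMSO (no toxicity), and curves were fitted and classified.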
ATXN2 expr inh: Primary qHTS for Inhibitors of ATXN expression | HEK-293 ATXN2-luciferase reporter, luminescence, 24 h | Potency, µM (doses to about 57 µM), most hits filed as inhibitors | 0.72% of 360,000 active | AID 1745845, 2022; note: nearly all actives have a fitted effect of over 55% in size
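ATXN2-luciferase reporter cells (luciferase flanked by upstream and downstream ATXN2 gene portions) were treated 24 h at 37 °C with compounds at up to 57 uM. SteadyGlo luminescence gave expression; GF-AFC fluorescence gave viability.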
ATXN viability: Viability Counterscreen for Primary qHTS for Inhibitors of ATXN expression; S2 cells (HEK-293 line with an ATXN2-luciferase reporter) viability, CellTiter-Fluor protease fluorescence, 24 h; Potency, µM (highest dose often 56.7 µM), hits mostly cytotoxic; 0.49% of 400,000 active; note: nearly all actives have a fitted effect of over 40% in size
TGFb SMAD3 inh: qHTS for Inhibitors of TGF-b | HepG2 CAGA-GFP TGF-b/SMAD3 reporter, GFP fluorescence, 18 h; TGF-beta stimulated, 500 pg/mL final | Potency, µM (titrated, usually from 46.1 µM), hits mostly inhibitors | 1.2% of 410,000 active | AID 588855, 2011; note: nearly all actives have a fitted effect of over 65% in size
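Inhibition was scored as loss of TGF-beta-induced (500 pg/mL final, 18 hours, 37 degrees C) GFP in HEPG2 cells carrying a CAGA-GFP reporter, in DMEM with 1% FBS. Well GFP was summed per cell; Activity was normalised to unstimulated and stimulated DMSO wells, then concentration-response fitting.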
Of the large screens only hits and unclear results are named; the others gave an inactive call. Unless noted, calls come from the whole dose curve; as a rule, active = well fitted curve in the direction sought with a large enough effect; inconclusive = small, poorly fitted or top-dose-only effect, or another doubt; inactive = no such curve, though single readings can be large; an effect the other way counts as inactive or inconclusive.

CN(Cc1ccccc1)C(=O)CSc1nc2ccccc2n1Cc1ccccc1F	none (no result: D3 antag)
O=C(CN1CCN(c2ncccn2)CC1)N1CCc2ccccc21	D3 antag -81.7
O=C(COc1ccccc1C(=O)Nc1ccccc1)Nc1cccc(Br)c1	none (no result: D3 antag, D3 ag, ATXN2 expr inh, ATXN viability)
CCOC(=O)C(=Cc1cc(=O)c(OC)co1)C(=O)OCC	HepG2 viability 14µM, ATXN2 expr inh inconclusive, ATXN viability inconclusive, TGFb SMAD3 inh 7.1µM
C=CCN(CC=C)CCOc1cc(C)ccc1[N+](=O)[O-]	D3 antag inconclusive (no result: ATXN2 expr inh)
CCN(CC)CCOC[C@H]1O[C@@H](O)[C@H](OCCN(CC)CC)[C@@H](O)[C@@H]1O	none (no result: D3 antag, HepG2 viability, ATXN2 expr inh, ATXN viability, TGFb SMAD3 inh)
Cc1oc2c(cc(NS(=O)(=O)c3ccc(C(C)C)cc3)c3ccccc32)c1C(=O)O	none
NC(=O)CC(NC(=O)Cc1cccc2ccccc12)c1ccc(N2CCCCCC2)c([N+](=O)[O-])c1 (stereo unspecified)	D3 antag -68.1, ATXN viability inconclusive
CCc1ccc(C2NC(=O)c3[nH]nc(-c4cccc(OC)c4)c32)cc1 (stereo unspecified)	ATXN2 expr inh inconclusive, ATXN viability inconclusive, TGFb SMAD3 inh inconclusive (no result: D3 antag)
O=C(/C=C/c1ccc(F)cc1)NNC(=O)CCN1CCN(Cc2ccccc2)CC1	none
CCOc1ccc(/C=N/NC(=O)c2[nH]c3ccc(C)cc3c2C)cc1	D3 antag inconclusive
CC(=O)c1ccccc1-c1csc2ncnc(Sc3nnnn3C)c12	ATXN2 expr inh inconclusive, ATXN viability inconclusive, TGFb SMAD3 inh inconclusive (no result: D3 antag, D3 ag)
CC(=O)c1ccc(C(=O)NCc2nc(-c3ccccc3NC(=O)c3cc(C)oc3C)oc2C)cc1	none (no result: D3 antag, D3 ag, HepG2 viability, ATXN2 expr inh, TGFb SMAD3 inh)
CCn1c(=O)[nH]c2ccccc2c1=O	D3 antag -56
CNC[C@@H](Cc1ccccc1)NC[C@@H](CC1CCCCC1)NCCCc1ccccc1	HepG2 viability 13µM, ATXN2 expr inh inconclusive, ATXN viability 20µM, TGFb SMAD3 inh inconclusive
CCCCC(=O)Nc1ccccc1CC	D3 antag -64.5
COc1cccc(CN2CCC3(CC2)c2ccccc2[C@@H](NC(=O)c2ccccc2)[C@@H]3O)c1O	none (no result: D3 antag, D3 ag, HepG2 viability, ATXN2 expr inh, TGFb SMAD3 inh)
COc1ccc(OCC(O)CN2CCc3ccccc3C2)cc1 (stereo unspecified)	D3 antag -107
NC(N)=NN=C(c1ccc(F)cc1)c1ccc(C(F)(F)F)cc1	ATXN2 expr inh inconclusive, TGFb SMAD3 inh 10µM (no result: ATXN viability)
CC(=O)Nc1cccc(C(=O)OCC(=O)NC(=O)C2CCCCC2)c1	none (no result: D3 antag, D3 ag, ATXN2 expr inh, ATXN viability)
CC(CCN1CCOCC1)c1ccccc1 (stereo unspecified)	none
CC1(C)C2CCC(CN=C(N)CSS(=O)(=O)O)C1C2 (stereo unspecified)	D3 antag -99, ATXN viability inconclusive (no result: ATXN2 expr inh)
C=CCN(CC=C)CCOc1ccc(C)cc1[N+](=O)[O-]	D3 antag -96
COc1ccccc1-c1nc2cc(C(=O)NC[C@H]3CCc4ccccc4O3)cc(NC(C)=O)c2n1C	none (no result: D3 antag, D3 ag, HepG2 viability, ATXN2 expr inh, TGFb SMAD3 inh)
COc1cc(OC)c(N(C)S(=O)(=O)c2cccc(C(=O)OCC(=O)c3c[nH]c4ccccc34)c2)cc1Cl	D3 ag 32.8, ATXN viability inconclusive
CCCC(=O)N(C)c1ccc(/C=C2\C=Cc3ccccc32)cc1	none (no result: D3 antag, D3 ag, ATXN2 expr inh, ATXN viability)
COCCNCCCCOc1ccccc1-c1ccccc1	none
O=C(CN1CCN(Cc2ccc(Cl)cc2)CC1)N1CCc2ccccc21	D3 antag inconclusive
CN1CCN(C2=C(Cl)C(=O)N(C3CCCCC3)C2=O)CC1	TGFb SMAD3 inh 13µM
